Each sequence was assayed against C1orf106 (assay: pooled miR-30 sensor sort-seq; sequence = guide strand). Conditions: shRNA.
TATTGAAGTATTTAGCACTAAA showed a sensor-assay potency score (higher = more potent) of -0.989. Work on TTGTAAGCCGCTCCGATCCTGC yielded a sensor-assay potency score (higher = more potent) of -0.983. TAAGCCGCTCCGATCCTGCGGC showed a sensor-assay potency score (higher = more potent) of -0.585. TAGAACCAGAGCACAGAGCGTT showed a sensor-assay potency score (higher = more potent) of -0.706. TAGCTGAGGACACAGCCACTTG was tested, and the sensor-assay potency score (higher = more potent) was -1.67. TTCTCCTCCAGGCACAGCCGAC gave a sensor-assay potency score (higher = more potent) of -1.78. In the case of TAAAACATAATCATATCACAGG, the sensor-assay potency score (higher = more potent) is reported as -0.615. TTCAGGTACAAAGACTTGCACA showed a sensor-assay potency score (higher = more potent) of -0.854. For TTGAGCTCCTCGGACACGGCGG, the sensor-assay potency score (higher = more potent) was -0.833.

Each sequence was assayed against C1orf109 in the same assay as above. Conditions: shRNA.
Work on TGACAAAAGACACAAAACCAGG yielded a sensor-assay potency score (higher = more potent) of -1.47. TATGTATCGATGATAGCACGTT showed a sensor-assay potency score (higher = more potent) of 0.283. TTCTTTAGAAACATCAGGGTTC gave a sensor-assay potency score (higher = more potent) of 0.139. ATCTTGTACAAGATCCTGGTGT gave a sensor-assay potency score (higher = more potent) of -0.231. TATCTTGTACAAGATCCTGGTG was tested, and the sensor-assay potency score (higher = more potent) was -0.3. TTTTTAAAAAAAGACAACCTAA gave a sensor-assay potency score (higher = more potent) of -0.867. With TTTCTCTTCAGGTACGACTTTC the sensor-assay potency score (higher = more potent) was -0.727. TTTAGGTCCACAATAGAGGAAA gave a sensor-assay potency score (higher = more potent) of -1.1. TAAATAGACACTGAAAAGGTAT showed a sensor-assay potency score (higher = more potent) of -0.303. Work on TTATTAATAATAGTTATCTGGT yielded a sensor-assay potency score (higher = more potent) of 0.0251. With TTGAAAAATATCTATACCCTTT the sensor-assay potency score (higher = more potent) was -0.465. Work on TAGATGAAGGCAGCAGACCTTG yielded a sensor-assay potency score (higher = more potent) of -1.04.

These sequences were tested against C1orf114 in the same assay as above. Conditions: shRNA.
Sequence TTGGTTAATATTCTCTTCCTTC has a sensor-assay potency score (higher = more potent) of -0.217. TTCTCCATAATATATCTCCTTA showed a sensor-assay potency score (higher = more potent) of -0.58. Work on TAGTAGTGTCTTCTAGTGGAGG yielded a sensor-assay potency score (higher = more potent) of -0.965. Sequence TTTTCCATCTCTCTCTACCAGT has a sensor-assay potency score (higher = more potent) of -0.549. TTCTAGTGGAGGAACTTCCAAA was tested, and the sensor-assay potency score (higher = more potent) was -0.899. TACTATGTCATTCTCTCTCTTT gave a sensor-assay potency score (higher = more potent) of -0.145. For TTCTTGATTCTGTAGAAGCTTG, the sensor-assay potency score (higher = more potent) was -0.732. With TTCTTGTCCAAAATCATTGGAA the sensor-assay potency score (higher = more potent) was -0.446. For TTTTCTTTTGCAACCACGCTTT, the sensor-assay potency score (higher = more potent) was -0.00106. Work on TTTGTAGTTCTTTCTGTCGAGG yielded a sensor-assay potency score (higher = more potent) of -0.841. Sequence TTCTTTCATCTGCTCTTCGTGC has a sensor-assay potency score (higher = more potent) of -0.834. In the case of TTAGCTTCTAGTCGGAGCTGTC, the sensor-assay potency score (higher = more potent) is reported as -0.331.

What follows are sequences tested against C1orf115 in the same assay as above. Conditions: shRNA.
TTCAAGTCTGAGATGCTCCAGG gave a sensor-assay potency score (higher = more potent) of 0.617. In the case of TCTAGTAACATCCTCTTCCTCC, the sensor-assay potency score (higher = more potent) is reported as 0.254. TTCTCTTCCAAATATGCTGTGT showed a sensor-assay potency score (higher = more potent) of -0.325. For TCGTCCGCCGCGCTCGTCCCGC, the sensor-assay potency score (higher = more potent) was -1.58. TTCTGCTGCACACCCACACTGC was tested, and the sensor-assay potency score (higher = more potent) was -0.976. Work on TTTTCTCTTCCAAATATGCTGT yielded a sensor-assay potency score (higher = more potent) of -0.444. TCTGACTCTAGTAACATCCTCT gave a sensor-assay potency score (higher = more potent) of 0.697.
Note: reference of the scale not given here.
